According to PubChem BioAssay AID1569 (National Center for Advancing Translational Sciences (NCATS), 2009):
Records with an inconclusive call do not appear. Unmarked numbers belong to inactive results. Active and inactive are the calls of the source. The call rests on the fitted dose curve; in most records, active means well fitted inhibition curve with a large enough effect; inconclusive means small, poorly fitted or top-dose-only effect, or effect the other way, or another doubt; inactive means no such curve, though single readings can be large or run the other way.

test: Confirmation Concentration-Response Assay for lipid storage modulators; conditions: Drosophila S3 cells, lipid droplet BODIPY/CellTracker ratio, 18-24 h; series mostly up to 46.1 µM; activity change, negative = inhibition: at the top concentration; further: nearly all actives have a fitted effect of over 80% in size;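 on activity change, negative = inhibition: -100% = full block of lipid deposition by 20 µM Triacsin C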
Method in brief: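 Cells at 5,000/well received compound as a titration plus oleic acid (added as 400 uM solution) and were incubated 18–24 h at 24 °C. BODIPY 493/503 lipid signal and CellTracker Red cell count were read by 488-nm laser-scanning cytometry. Activity was normalised to 20 uM Triacsin C.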
Potency means the concentration at half of the fitted maximal effect.

| SMILES | activity change, negative = inhibition [%] | Potency |
| --- | --- | --- |
| CCOc1ccc(CCNC(=O)COC(=O)COc2ccc(Br)cc2)cc1OCC | 20 | – |
| CCOC(=O)C1CCN(C(=O)C2(NC(=O)Nc3ccccc3Cl)CCCCC2)CC1 | – | 0.628 µM (active) |
| Cc1cccc(NC(=O)CNC(=O)C23CC4CC(CC(Cl)(C4)C2)C3)n1 | – | 3.15 µM (active) |
| COc1ccc2c(c1)c1nnc(SCC(=O)N3C(C)CCCC3C)nc1n2C (stereo unspecified) | – | 3.53 µM (active) |
| CCOc1ccc(CCNC(=O)COC(=O)COc2cc(C)cc(C)c2)cc1OCC | 12.7 | – |
| CCOc1ccc(CCNC(=O)COC(=O)c2cccc(N(C)C)c2)cc1OCC | – | 0.396 µM (active) |
| COc1ccc(C)cc1NC(=O)C1CCN(S(=O)(=O)c2cccc3cccnc23)CC1 | – | 15.8 µM (active) |
| CCC1CCCCN1C(=O)c1cc(COc2ccc3ncccc3c2)on1 (stereo unspecified) | – | 4.34 µM (active) |
| COc1ccc(CCNC(=O)COc2ccc(-c3ccccc3)cc2)cc1OC | 10.7 | – |
| CN1CCN(C(=O)C2(NC(=O)NCc3ccccc3)CCCCC2)CC1 | 6.99 | – |
| CCCOc1ccc(Cc2c(Cl)nc(SC)nc2NC)cc1 | – | 14.1 µM (active) |
| CCc1ccc(CN(C)C(=O)c2ccc3c(=O)n4c(nc3c2)CCC4)cc1 | 5.52 | – |
| O=C(NC1CCCc2c1cnn2-c1ccc(F)cc1F)c1cnccn1 (stereo unspecified) | – | 0.445 µM (active) |
| O=S(=O)(c1ccccc1C(F)(F)F)N1CCC(n2cnc3ccccc32)CC1 | – | 0.996 µM (active) |
| COc1ccc(-c2nc(C)ncc2N=Nc2ccccc2)cc1 | – | 25 µM (active) |
| Cc1ccc(NC(=O)CN(C)C(=O)Cn2ncc(Cl)c(Cl)c2=O)cc1 | – | 28.1 µM (active) |
| CCOC(=O)c1cc(CC)sc1NC(=O)C1CC(=O)NN1Cc1ccccc1 (stereo unspecified) | – | 0.315 µM (active) |
| O=C(CSc1nnc2c(n1)[nH]c1ccccc12)Nc1cccc(S(=O)(=O)N2CCOCC2)c1 | – | 15.8 µM (active) |

| SMILES | activity change, negative = inhibition [%] | Potency |
| --- | --- | --- |
| COc1ccc(/C=C/C(=O)NCCc2ccc(OC)c(OC)c2)cc1 | – | 5.6 µM (active) |
| O=C(CC(O)(C(F)(F)F)C(F)(F)F)Nc1ccc(Cl)c(Cl)c1 | – | 9.96 µM (active) |
| COc1ccc(CCNC(=O)CCc2ccc(S(=O)(=O)NC(C)C)cc2)cc1OC | 26 | – |
| CC(C)OC(=O)c1cc2c(ccn2C)n1CC(=O)N(Cc1ccccc1)c1ccccc1 | – | 1.77 µM (active) |
| CCn1c(COc2ccc(Cl)cc2)nnc1SCC(=O)Nc1ccc2c(c1)OCCO2 | – | 11.2 µM (active) |
| O=C(NCc1cccnc1)Nc1cc(Cl)cc(Cl)c1 | 16.6 | – |
| CC(=O)N1CCN(C(=O)C2(NC(=O)Nc3ccc(C)cc3)CCCCC2)CC1 | 9.61 | – |
| COc1ccc(CCNC(=O)c2noc(C(C)C)c2[N+](=O)[O-])cc1OC | 14.7 | – |
| CCC(=O)c1ccc(OCC(=O)Nc2ccc(N3CCOCC3)cc2N2CCOCC2)cc1 | -13.8 | – |
| COCCN(C(=O)c1ccccc1F)c1nnc(-c2ccc(OC)cc2)s1 | – | 25 µM (active) |
| O=C(NCC1(N2CCOCC2)CCCCC1)c1ccc(S(=O)(=O)Nc2ccccc2F)cc1 | – | 3.97 µM (active) |
| O=C1c2ccccc2C(=O)c2c(Nc3ccc(CCO)cc3)ccc(O)c21 | – | 25 µM (active) |
| COc1ccc(CCNC(=O)CC2SC(N)=NC2=O)cc1OC (stereo unspecified) | 3.33 | – |
| COC(=O)c1ccc(C(=O)NC2CCCc3c2cnn3-c2ccccc2F)nc1 (stereo unspecified) | – | 0.177 µM (active) |
| COC(=O)c1ccccc1NC(=O)c1ccc(C#N)cc1 | – | 1.12 µM [activator] (active) |
| Cc1ccc(C(NC(=O)C2CCCCC2)c2c(O)ccc3ccccc23)cc1 (stereo unspecified) | – | 17.7 µM (active) |
| COc1ccc(N=NC2C(=O)N(c3ccccc3)N=C2C)cc1 (stereo unspecified) | – | 14.1 µM (active) |
| CCOc1ccc(CCNC(=O)COC(=O)c2ccc(Cl)nc2)cc1OCC | -20.7 | – |
